According to the supplement of paper PMC10849652:
The full data set covers some 7,900 targets. This sample favours those with a hit. About 0.6% of all pairs of compound and target were hits.

Legend:
Assay in all cases: log2 fold change, soluble protein after heating vs DMSO (PISA); higher = thermal stabilisation; K562 cells, 10 uM, 30 min; active = over 0.2 and 3.5 SD of the protein, either way, in both replicates (recomputed)
[1] = compound: CS(=O)(=O)c1ccc(-c2cnc(N)c(C(=O)Nc3ccccc3)n2)cc1
Procedure, shortened: (§1)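 Values are thermal stability changes relative to control samples and are taken from duplicates. They are stated as log2 fold changes. Before quantification by TMTpro 16plex LC-MS/MS with equalised channel sums, K562 cells at 2×10^6 cells/mL were treated with 10 μM compound for 30 min, heated in aliquots for 3 min across 48°C-58°C, pooled, extracted in PBS with 0.5% NP-40 at 4°C, and centrifuged at 21,000xg for 90 min to give the soluble supernatant.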

[2] = compound: C[C@@H](Oc1cc(-c2cnn(C3CCNCC3)c2)cnc1N)c1c(Cl)ccc(F)c1Cl [crizotinib]
Procedure, shortened: as §1

[3] = compound: C[C@@H]1COCCN1C2=NC(=NC(=C2)C3(CC3)S(=O)(=O)C)C4=C5C=CNC5=CC=C4
Procedure, shortened: as §1

[4] = compound: C[C@H](C1=CC=C(C=C1)C(=O)NC2=C3C=CNC3=NC=C2)N
Procedure, shortened: as §1

[5] = compound: C[C@H](Nc1ncnc2nc[nH]c12)c1cc2cccc(Cl)c2c(=O)n1-c1ccccc1 [duvelisib]
Procedure, shortened: as §1

[6] = compound: Cc1cc(Nc2cc(CN3CCOCC3)c3nc(C)c(Cc4ccc(Cl)cc4F)n3n2)n[nH]1 [gandotinib]
Procedure, shortened: as §1

[7] = compound: Cc1cc(Nc2cc(N3CCN(C)CC3)nc(Sc3ccc(NC(=O)C4CC4)cc3)n2)n[nH]1 [tozasertib]
Procedure, shortened: as §1

[8] = compound: Cc1cc(SCc2sc(-c3ccc(C(F)(F)F)cc3)nc2C)ccc1OCC(=O)O
Procedure, shortened: as §1

[9] = compound: Cc1ccc(-n2nc(C(C)(C)C)cc2NC(=O)Nc2ccc(OCCN3CCOCC3)c3ccccc23)cc1 [doramapimod]
Procedure, shortened: as §1

[10] = compound: Cc1ccc(C(=O)N(CCCN)[C@@H](c2nc3cc(Cl)ccc3c(=O)n2Cc2ccccc2)C(C)C)cc1 [ispinesib]
Procedure, shortened: as §1

[11] = compound: Cc1ccc(NC(=O)c2ccc(CN3CC[C@H](N(C)C)C3)c(C(F)(F)F)c2)cc1Nc1nccc(-c2cncnc2)n1 [bafetinib]
Procedure, shortened: as §1

[12] = compound: Cc1cccc(CC(=O)N2CCc3c2ccc(-c2cn(C)c4ncnc(N)c24)c3F)n1
Procedure, shortened: as §1

[13] = compound: Cc1cn(-c2cc(NC(=O)c3ccc(C)c(Nc4nccc(-c5cccnc5)n4)c3)cc(C(F)(F)F)c2)cn1 [nilotinib]
Procedure, shortened: as §1

[14] = compound: Cc1nc(Nc2n[nH]c3c2CN(C(=O)N[C@H](CN(C)C)c2ccccc2)C3(C)C)c2sccc2n1
Procedure, shortened: as §1

[15] = compound: Cc1nc(Nc2ncc(C(=O)Nc3c(C)cccc3Cl)s2)cc(N2CCN(CCO)CC2)n1 [dasatinib]
Procedure, shortened: as §1

[16] = compound: Cc1ncc(-c2ccnc(Nc3ccc(S(C)(=O)=O)cc3)n2)n1C(C)C
Procedure, shortened: as §1

[17] = compound: Cn1cc(-c2ccc3c(c2)CCN3C(=O)Cc2cccc(C(F)(F)F)c2)c2c(N)ncnc21
Procedure, shortened: as §1

[18] = compound: Cn1cc(-c2ccc3nnc(C(F)(F)c4ccc5ncccc5c4)n3n2)cn1
Procedure, shortened: as §1

[19] = compound: Cn1cncc1[C@@](N)(c1ccc(Cl)cc1)c1ccc2c(c1)c(-c1cccc(Cl)c1)cc(=O)n2C [tipifarnib]
Procedure, shortened: as §1

[20] = compound: FC(F)(F)c1ccc(/C=C/c2nc(COc3ccc(CCCCn4ccnn4)cc3)co2)cc1 [mubritinib]
Procedure, shortened: as §1

Measured: log2 fold change

KHDRBS1 (UniProt Q07666)
inactive: [1] -0.091 | [2] -0.02 | [3] -0.06 | [4] -0.019 | [5] -0.017 | [6] 0.07 | [7] -0.015 | [8] 0.038 | [9] -0.027 | [10] 0.011 | [11] 0.041 | [12] 0.007 | [13] 0.035 | [14] 0.02 | [15] 0.012 | [16] 0.07 | [17] 0.025 | [18] -0.024 | [19] 0.017 | [20] 0.021

LUC7L2 (UniProt Q9Y383)
Sequence of UniProt Q9Y383 (Q9Y383 whole entry, looked up): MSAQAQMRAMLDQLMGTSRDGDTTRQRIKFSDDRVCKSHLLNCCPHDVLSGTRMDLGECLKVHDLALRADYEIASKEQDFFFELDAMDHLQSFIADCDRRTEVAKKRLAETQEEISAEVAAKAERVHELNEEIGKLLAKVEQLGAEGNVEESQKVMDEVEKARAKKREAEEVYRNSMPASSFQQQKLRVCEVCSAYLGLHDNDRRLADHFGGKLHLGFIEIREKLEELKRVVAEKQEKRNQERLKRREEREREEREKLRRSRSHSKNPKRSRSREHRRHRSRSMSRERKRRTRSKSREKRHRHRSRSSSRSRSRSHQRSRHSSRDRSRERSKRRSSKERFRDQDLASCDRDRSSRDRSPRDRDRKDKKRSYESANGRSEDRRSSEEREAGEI
active: [4] -0.439 | [14] -2.75
inactive: [1] -0.083 | [2] 0.02 | [3] 0.053 | [5] -0.002 | [6] 0.031 | [7] 0.065 | [8] 0.03 | [9] -0.03 | [10] 0.111 | [11] 0.035 | [12] 0.002 | [13] 0.059 | [15] -0.01 | [16] -0.007 | [17] -0.033 | [18] -0.059 | [19] 0.049 | [20] -0.07

LIMA1 isoform 4 (UniProt Q9UHB6)
inactive: [1] -0.076 | [2] 0.001 | [3] -0.04 | [4] -0.057 | [5] 0.003 | [6] 0.019 | [7] 0.027 | [8] -0.036 | [9] -0.023 | [10] 0.185 | [11] -0.115 | [12] 0.019 | [13] -0.136 | [14] -0.112 | [15] 0.179 | [16] 0.052 | [17] -0.154 | [18] -0.071 | [19] 0.088 | [20] 0.019

LMBR1 isoform 3 (UniProt Q8WVP7)
Sequence of UniProt Q8WVP7 (Q8WVP7 whole entry, looked up): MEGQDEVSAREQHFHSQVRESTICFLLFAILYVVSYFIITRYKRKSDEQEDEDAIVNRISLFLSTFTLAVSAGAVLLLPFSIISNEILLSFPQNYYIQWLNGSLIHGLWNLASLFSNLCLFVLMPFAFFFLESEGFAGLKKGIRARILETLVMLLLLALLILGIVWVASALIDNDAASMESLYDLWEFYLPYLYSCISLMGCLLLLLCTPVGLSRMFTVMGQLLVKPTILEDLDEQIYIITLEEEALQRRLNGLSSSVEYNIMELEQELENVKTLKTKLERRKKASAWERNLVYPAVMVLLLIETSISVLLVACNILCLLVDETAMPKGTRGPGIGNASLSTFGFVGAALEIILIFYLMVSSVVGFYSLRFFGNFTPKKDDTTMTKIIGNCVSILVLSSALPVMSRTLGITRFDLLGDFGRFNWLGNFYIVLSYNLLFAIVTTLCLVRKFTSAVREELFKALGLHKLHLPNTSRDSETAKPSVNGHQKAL
active: [6] -0.812
inactive: [1] 0.086 | [2] -0.198 | [3] 0.019 | [4] -0.05 | [5] 0.095 | [7] 0.028 | [8] 0.04 | [9] 0.032 | [10] -0.477 | [11] -0.182 | [12] 0.007 | [15] 0.012 | [17] 0.093 | [18] -0.143 | [19] -0.044 | [20] 0.063

LYN (UniProt P07948)
Sequence of UniProt P07948 (P07948 whole entry, looked up): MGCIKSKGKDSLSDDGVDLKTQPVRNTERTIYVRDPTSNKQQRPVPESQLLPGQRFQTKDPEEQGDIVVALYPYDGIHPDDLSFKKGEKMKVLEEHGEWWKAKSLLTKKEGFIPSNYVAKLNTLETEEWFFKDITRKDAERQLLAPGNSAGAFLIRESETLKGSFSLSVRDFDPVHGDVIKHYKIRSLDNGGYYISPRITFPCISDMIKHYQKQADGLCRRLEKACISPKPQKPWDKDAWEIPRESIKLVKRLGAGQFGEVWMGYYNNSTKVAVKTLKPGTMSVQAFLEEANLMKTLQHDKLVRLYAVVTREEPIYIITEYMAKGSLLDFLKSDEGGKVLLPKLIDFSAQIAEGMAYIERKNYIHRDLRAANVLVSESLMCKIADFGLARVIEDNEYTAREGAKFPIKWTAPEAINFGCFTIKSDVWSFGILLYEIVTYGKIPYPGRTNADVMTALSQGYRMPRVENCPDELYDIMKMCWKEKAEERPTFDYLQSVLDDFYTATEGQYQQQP
active: [14] -0.414 | [15] -0.419
inactive: [1] -0.023 | [2] -0.142 | [3] -0.101 | [4] -0.01 | [5] 0.118 | [6] -0.015 | [7] -0.085 | [8] 0.132 | [9] 0.065 | [10] -0.094 | [11] 0.26 | [12] 0.008 | [13] 0.062 | [16] -0.043 | [17] -0.06 | [18] 0.034 | [19] -0.005 | [20] -0.003

ITPRIP (UniProt Q8IWB1)
inactive: [1] -0.002 | [2] 0.056 | [3] 0.012 | [4] -0.039 | [5] 0.005 | [6] -0.049 | [7] 0.045 | [8] 0.038 | [9] 0.062 | [10] -0.037 | [11] -0.126 | [12] -0.016 | [13] -0.109 | [14] 0.035 | [15] -0.041 | [16] -0.08 | [17] 0.073 | [18] 0.012 | [19] -0.007 | [20] 0.061

MCU (UniProt Q8NE86)
Sequence of UniProt Q8NE86 (Q8NE86 whole entry, looked up): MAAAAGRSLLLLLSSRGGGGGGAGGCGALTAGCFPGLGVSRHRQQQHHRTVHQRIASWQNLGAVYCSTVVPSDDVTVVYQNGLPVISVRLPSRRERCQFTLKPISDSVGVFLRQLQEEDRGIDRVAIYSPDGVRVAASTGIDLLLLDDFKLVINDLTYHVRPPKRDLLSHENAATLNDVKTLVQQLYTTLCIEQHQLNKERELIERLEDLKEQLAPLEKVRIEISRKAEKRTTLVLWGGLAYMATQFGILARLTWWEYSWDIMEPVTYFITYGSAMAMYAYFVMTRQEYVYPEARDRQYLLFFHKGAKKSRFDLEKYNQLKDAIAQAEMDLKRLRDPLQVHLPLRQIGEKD
inactive: [1] -0.013 | [2] -0.159 | [3] 0.015 | [4] 0.001 | [5] 0.061 | [6] -0.172 | [7] -0.012 | [8] 0.054 | [9] -0.013 | [10] -0.1 | [11] -0.173 | [12] 0.032 | [13] -0.017 | [14] 0.128 | [15] -0.055 | [16] -0.026 | [17] -0.03 | [18] 0 | [19] -0.005 | [20] 0.024

KDM1A isoform 2 (UniProt O60341)
inactive: [1] -0.047 | [2] -0.036 | [3] 0.018 | [4] -0.011 | [5] 0.025 | [6] 0.014 | [7] 0.049 | [8] 0.061 | [9] -0.028 | [10] -0.057 | [11] 0.007 | [12] 0.014 | [13] -0.078 | [14] -0.059 | [15] -0.07 | [16] -0.001 | [17] -0.002 | [18] -0.011 | [19] -0.108 | [20] 0.095

KTN1 (UniProt Q86UP2)
inactive: [1] -0.016 | [2] -0.078 | [3] -0.028 | [4] 0.122 | [5] -0.027 | [6] -0.047 | [7] -0.007 | [8] 0.097 | [9] 0.094 | [10] -0.207 | [11] 0.042 | [12] 0.013 | [13] -0.117 | [14] 0.055 | [15] -0.013 | [16] 0.063 | [17] -0.081 | [18] -0.03 | [19] -0.064 | [20] -0.032

INPP5B (UniProt P32019)
inactive: [1] 0.057 | [2] -0.096 | [3] -0.02 | [4] 0.042 | [5] -0.045 | [6] 0.017 | [7] 0.151 | [8] 0.029 | [9] 0.095 | [10] -0.005 | [11] 0.103 | [12] -0.059 | [13] -0.077 | [14] 0.001 | [15] -0.111 | [16] 0.014 | [17] -0.005 | [18] -0.032 | [19] 0.072 | [20] 0.018

KNTC1 (UniProt P50748)
inactive: [1] 0.038 | [2] -0.178 | [3] -0.002 | [4] 0.045 | [5] 0.061 | [6] -0.162 | [7] 0.014 | [8] 0.012 | [9] -0.01 | [10] -0.086 | [11] -0.013 | [12] 0.043 | [13] -0.064 | [14] -0.026 | [15] -0.047 | [16] 0.042 | [17] -0.073 | [18] 0 | [19] -0.108 | [20] 0.004

MICU2 (UniProt Q8IYU8)
inactive: [1] 0.014 | [2] -0.173 | [3] -0.026 | [4] 0.108 | [5] -0.045 | [6] -0.062 | [7] -0.036 | [8] 0.035 | [9] -0.009 | [10] -0.213 | [11] -0.142 | [12] 0.092 | [13] -0.052 | [14] -0.067 | [15] -0.102 | [16] -0.001 | [17] -0.022 | [18] -0.05 | [19] 0.022 | [20] -0.155

MAP4 (UniProt P27816)
Sequence of UniProt P27816 (P27816 whole entry, looked up): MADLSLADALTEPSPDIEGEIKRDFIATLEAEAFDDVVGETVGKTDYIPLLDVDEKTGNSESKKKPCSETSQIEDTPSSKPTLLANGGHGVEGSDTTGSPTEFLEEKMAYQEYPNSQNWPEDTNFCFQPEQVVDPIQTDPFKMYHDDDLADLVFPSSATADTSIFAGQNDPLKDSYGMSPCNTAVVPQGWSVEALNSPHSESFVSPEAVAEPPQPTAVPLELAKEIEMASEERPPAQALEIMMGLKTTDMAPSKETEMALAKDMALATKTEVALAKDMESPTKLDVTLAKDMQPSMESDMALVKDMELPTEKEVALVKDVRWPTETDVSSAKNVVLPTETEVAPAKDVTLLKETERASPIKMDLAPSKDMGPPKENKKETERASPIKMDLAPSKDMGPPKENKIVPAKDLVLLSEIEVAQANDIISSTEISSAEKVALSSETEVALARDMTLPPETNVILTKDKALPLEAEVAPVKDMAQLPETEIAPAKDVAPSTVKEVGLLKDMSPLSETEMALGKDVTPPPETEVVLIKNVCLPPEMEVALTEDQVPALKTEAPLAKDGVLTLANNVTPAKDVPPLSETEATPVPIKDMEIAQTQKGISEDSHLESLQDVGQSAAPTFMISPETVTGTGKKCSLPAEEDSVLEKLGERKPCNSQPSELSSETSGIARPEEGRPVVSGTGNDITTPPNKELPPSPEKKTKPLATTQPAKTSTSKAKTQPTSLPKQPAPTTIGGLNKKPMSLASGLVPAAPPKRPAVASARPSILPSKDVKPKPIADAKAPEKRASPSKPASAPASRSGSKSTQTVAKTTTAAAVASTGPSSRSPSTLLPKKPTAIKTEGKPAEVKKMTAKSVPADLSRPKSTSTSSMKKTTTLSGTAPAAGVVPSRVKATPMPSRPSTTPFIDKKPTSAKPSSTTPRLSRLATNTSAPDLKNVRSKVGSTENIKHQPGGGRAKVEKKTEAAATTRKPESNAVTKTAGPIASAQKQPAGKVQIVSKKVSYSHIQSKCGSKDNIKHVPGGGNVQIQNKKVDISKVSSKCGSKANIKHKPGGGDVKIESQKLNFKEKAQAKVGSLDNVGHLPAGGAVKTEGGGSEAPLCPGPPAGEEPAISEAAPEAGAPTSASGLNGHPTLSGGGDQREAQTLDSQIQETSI
inactive: [1] -0.004 | [2] 0.012 | [3] -0.025 | [4] -0.035 | [5] -0.03 | [6] 0.006 | [7] -0.023 | [8] -0.051 | [9] 0.008 | [10] -0.014 | [11] 0.008 | [12] 0.005 | [13] 0.008 | [14] 0.008 | [15] 0.049 | [16] -0.01 | [17] -0.033 | [18] -0.029 | [19] 0 | [20] -0.007

ITIH4 (UniProt Q14624)
Sequence of UniProt Q14624 (Q14624 whole entry, looked up): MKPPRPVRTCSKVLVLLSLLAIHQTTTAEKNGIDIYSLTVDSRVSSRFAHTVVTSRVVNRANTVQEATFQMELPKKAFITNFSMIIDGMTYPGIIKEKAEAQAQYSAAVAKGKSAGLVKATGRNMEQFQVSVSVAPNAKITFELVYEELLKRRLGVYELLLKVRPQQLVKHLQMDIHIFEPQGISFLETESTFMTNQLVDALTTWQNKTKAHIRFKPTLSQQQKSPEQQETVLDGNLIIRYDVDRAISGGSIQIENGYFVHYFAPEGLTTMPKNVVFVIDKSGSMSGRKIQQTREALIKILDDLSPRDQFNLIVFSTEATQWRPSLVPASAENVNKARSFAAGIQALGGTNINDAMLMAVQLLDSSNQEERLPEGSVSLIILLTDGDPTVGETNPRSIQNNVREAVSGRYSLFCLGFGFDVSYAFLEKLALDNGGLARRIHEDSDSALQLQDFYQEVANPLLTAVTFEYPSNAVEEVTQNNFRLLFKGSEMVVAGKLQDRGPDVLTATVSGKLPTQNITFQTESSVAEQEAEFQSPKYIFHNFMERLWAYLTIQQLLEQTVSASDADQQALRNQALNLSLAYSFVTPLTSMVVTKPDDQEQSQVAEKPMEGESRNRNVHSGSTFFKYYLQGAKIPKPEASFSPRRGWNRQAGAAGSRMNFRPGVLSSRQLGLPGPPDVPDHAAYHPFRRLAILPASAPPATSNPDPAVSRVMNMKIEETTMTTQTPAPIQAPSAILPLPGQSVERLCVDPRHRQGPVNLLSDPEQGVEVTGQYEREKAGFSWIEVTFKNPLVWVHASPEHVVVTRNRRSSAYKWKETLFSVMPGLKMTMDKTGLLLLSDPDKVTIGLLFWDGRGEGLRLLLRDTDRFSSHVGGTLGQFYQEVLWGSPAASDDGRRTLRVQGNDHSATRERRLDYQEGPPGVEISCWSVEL
inactive: [1] -0.107 | [2] -0.102 | [3] 0.129 | [4] -0.005 | [5] 0.103 | [6] -0.387 | [7] -0.033 | [8] -0.031 | [9] -0.291 | [10] -0.402 | [11] -0.319 | [12] 0.117 | [13] -0.259 | [14] 0.194 | [15] 0.039 | [16] 0.225 | [17] 0.148 | [18] 0.114 | [19] -0.038 | [20] -0.134

LPIN1 isoform 7 (UniProt Q14693)
Sequence of UniProt Q14693 (Q14693 whole entry, looked up): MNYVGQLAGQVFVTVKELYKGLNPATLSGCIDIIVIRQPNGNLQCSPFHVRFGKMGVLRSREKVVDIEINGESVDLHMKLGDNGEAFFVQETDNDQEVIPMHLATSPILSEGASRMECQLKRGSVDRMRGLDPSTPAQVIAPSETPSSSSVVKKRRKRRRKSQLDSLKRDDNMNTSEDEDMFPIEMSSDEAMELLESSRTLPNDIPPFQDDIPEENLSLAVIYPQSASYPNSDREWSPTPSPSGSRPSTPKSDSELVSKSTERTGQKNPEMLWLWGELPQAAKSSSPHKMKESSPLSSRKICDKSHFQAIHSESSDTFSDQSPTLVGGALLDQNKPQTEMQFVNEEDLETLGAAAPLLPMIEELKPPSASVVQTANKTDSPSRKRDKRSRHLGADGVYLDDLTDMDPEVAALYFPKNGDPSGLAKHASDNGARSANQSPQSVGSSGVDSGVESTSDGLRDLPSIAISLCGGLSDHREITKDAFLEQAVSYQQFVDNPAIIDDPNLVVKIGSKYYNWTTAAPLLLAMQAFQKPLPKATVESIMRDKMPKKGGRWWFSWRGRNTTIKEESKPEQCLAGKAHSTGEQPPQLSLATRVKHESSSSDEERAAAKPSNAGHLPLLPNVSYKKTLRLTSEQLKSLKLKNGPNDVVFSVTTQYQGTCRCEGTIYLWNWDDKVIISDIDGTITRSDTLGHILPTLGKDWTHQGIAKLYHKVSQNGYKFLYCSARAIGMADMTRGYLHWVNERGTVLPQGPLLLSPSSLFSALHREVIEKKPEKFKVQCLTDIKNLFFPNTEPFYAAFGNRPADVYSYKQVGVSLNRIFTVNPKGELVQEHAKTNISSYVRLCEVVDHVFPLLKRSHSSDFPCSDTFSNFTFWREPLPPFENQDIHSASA
inactive: [1] 0 | [2] -0.184 | [3] -0.034 | [4] 0.031 | [5] -0.052 | [6] -0.079 | [7] -0.021 | [8] -0.043 | [9] 0.067 | [10] -0.037 | [11] -0.076 | [12] 0.051 | [13] -0.038 | [14] 0.046 | [15] -0.016 | [16] -0.079 | [17] -0.025 | [18] -0.058 | [19] -0.019 | [20] 0.095

MGST1 (UniProt P10620)
Sequence of UniProt P10620 (P10620 whole entry, looked up): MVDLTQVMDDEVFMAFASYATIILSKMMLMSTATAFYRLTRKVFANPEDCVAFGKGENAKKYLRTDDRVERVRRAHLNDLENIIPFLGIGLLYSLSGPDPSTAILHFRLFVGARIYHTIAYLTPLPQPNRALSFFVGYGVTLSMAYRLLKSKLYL
active: [4] -0.257
inactive: [1] -0.006 | [2] 0.152 | [3] -0.01 | [5] -0.042 | [6] 0.044 | [7] -0.111 | [8] -0.123 | [9] -0.053 | [10] -0.027 | [11] -0.001 | [12] -0.053 | [13] -0.006 | [14] 0.078 | [15] 0.084 | [16] -0.039 | [17] -0.013 | [18] 0.014 | [19] 0.131 | [20] -0.005
